# A number with no mark means an inactive call. Calls of active or inactive are those of the source. How the calls were made is not given here.
# Molecular target: L-lactate dehydrogenase (Plasmodium falciparum (isolate CDC / Honduras)) (UniProt Q27743)
# Test: PfLDH activity inhibition – cell lysate, 3D7 strain, counter-screen for P. falciparum growth inhibition project (AID 2304);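 further: 0% = vehicle and 100% = reference inhibitor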
# Settings: P. falciparum 3D7 crude extract, LDH APAD/NBT absorbance; at 2 µM; active compounds read high
# Sequence of L-lactate dehydrogenase (Plasmodium falciparum (isolate CDC / Honduras)) (Q27743 whole entry, looked up): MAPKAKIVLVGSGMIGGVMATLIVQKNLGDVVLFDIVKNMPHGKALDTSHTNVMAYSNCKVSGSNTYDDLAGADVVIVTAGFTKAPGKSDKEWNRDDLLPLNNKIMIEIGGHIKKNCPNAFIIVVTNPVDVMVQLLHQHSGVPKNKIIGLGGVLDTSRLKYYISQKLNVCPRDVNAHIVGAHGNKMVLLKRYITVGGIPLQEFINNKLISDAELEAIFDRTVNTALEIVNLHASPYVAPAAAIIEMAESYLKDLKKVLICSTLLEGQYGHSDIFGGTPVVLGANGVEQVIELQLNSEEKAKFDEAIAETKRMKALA
row,Structure (SMILES),inhibition
1,Cc1ccc(NC(=O)c2ccc(Cl)c(Cl)c2)cc1-c1ccc(C(=O)Nc2ccncc2)cc1,-3%
2,O=C(/C=C/c1ccc(C(F)(F)F)cc1)N1CCC(CCN2CCC(c3c[nH]c4ccccc34)CC2)CC1,-11%
3,O=C(/C=C/c1ccc(Cl)c(Cl)c1)NC1CCN(Cc2cccc(O)c2)CC1,-1%
4,Cc1cccc2[nH]c(-c3ccc(-c4cccc(NC(=O)Nc5ccsc5)c4)cc3)nc12,8%
5,COc1ccc2nccc([C@@H](O)CN3CCC(NCc4ccc5c(c4)OCCO5)CC3)c2c1,-4%
6,CCN(c1ccc(F)cc1)S(=O)(=O)c1cc(Br)cc2c1N(C(=O)C1CC1)CC2,7%
7,Cn1c(=N)n(CC(=O)N2CCc3ccc(Cl)cc3C2Cc2ccc(Cl)c(Cl)c2)c2ccccc21 (stereo not given),-1%
8,COc1cc(C(=O)N2CCN(C(C)C)CC2)ccc1CN(C)CCCN1CCN(c2cccc(Cl)c2Cl)CC1,0%
9,O=C(NCCc1ccccc1)N(Cc1ccc(-c2cccc(CN3CCNCC3)c2)cc1)C1CCN(Cc2ccccc2)CC1,-1%
10,Cc1cc(N2CCCC2)nc(Nc2ccc(NC(=O)c3ccccc3)cc2)n1,-3%
11,O=C(Cc1ccccc1)NC(CCN1CCC(O)(c2cccc(C(F)(F)F)c2)CC1)c1ccc(Cl)c(Cl)c1 (stereo not given),1%
12,Oc1ccc(CN2CC[C@@H](N3CCN(CCc4ccccc4)CC3)[C@H](O)C2)cc1Cl,2%
13,Oc1c(C(Nc2nc3ccccc3s2)c2ccccc2)ccc2cccnc12 (stereo not given),-4%
14,CN(C)C(CNC(=O)c1cc(-c2ccncc2)c(-c2ccc(NC(=O)Nc3cccc(Cl)c3)cc2)o1)c1ccccc1 (stereo not given),-1%
15,COc1cc(NC(=O)c2sc(-c3ccc(Cl)cc3)cc2NC(=O)c2ccncc2)ccc1OCCN1CCCC1,3%
16,Cc1cc(NN=Cc2ccccc2Cl)c2ccccc2n1,2%
17,Cc1cc(NN=Cc2ccc([N+](=O)[O-])cc2)c2ccc(F)cc2n1,0%
18,COc1ccc(C(=O)N2CCc3cc4nccc(N5CCN6CCC[C@H]6C5)c4cc32)cc1,-12%
19,O=C(Nc1cccc(-c2ccc(-c3nc4ccc(F)cc4[nH]3)cc2)c1)Nc1ccc(Cl)c(Cl)c1,3%
20,Cc1ccc(Cn2ncc(NC3CCNCC3)c(Cl)c2=O)cc1NC(=O)Nc1ccc(-c2ccccc2)cc1,-2%

row,Structure (SMILES),inhibition
1,CCCCNS(=O)(=O)c1ccc(NC(=O)c2cc([N+](=O)[O-])ccc2Cl)cc1,-3%
2,CCNc1cc(C)nc(Nc2ccc(NC(=O)C3CCCC3)cc2)n1,0%
3,COc1ccc(-n2nc(C(=O)NCCC3=CCCCC3)c3ccccc3c2=O)cc1,-4%
4,O=C(NCC1CCN(Cc2ccsc2)C1)c1cc(-c2cccc(C(F)(F)F)c2)cs1 (stereo not given),-2%
5,COc1cc(NC(=O)/C=C/c2cccc3cc[nH]c23)ccc1OCCN(C(C)C)C(C)C,5%
6,C=CCOC(=O)O[C@@H]1[C@@H](OC(=O)OCC=C)[C@@H](OC)O[C@H](COC(c2ccccc2)(c2ccccc2)c2ccccc2)[C@H]1OC(=O)OCC=C,2%
7,O=C(Nc1cccnc1)c1cn(-c2ccccc2)nc1-c1cccs1,-3%
8,O=C(CN1CCCC1)Nc1cccc(C(=O)Nc2cccc(C(F)(F)F)c2)c1,1%
9,O=S(=O)(Nc1cccc(CCN2CCC(N3CCCCC3)CC2)c1)c1cccc(C(F)(F)F)c1,-1%
10,Cc1cc(Cl)ccc1OC(C)C(=O)N1CCc2ccccc21 (stereo not given),-2%
11,COc1cc2nc(N(C)Cc3cccc(I)c3)nc(N)c2cc1OC,1%
12,O=C(Nc1cccc(OC2CCN(Cc3ccsc3)CC2)c1)c1ccc(C(F)(F)F)cc1,-2%
13,CC(C)CCN(Cc1cncn1Cc1ccccc1F)C(=O)c1cncc(-c2ccccc2)c1,-5%
14,Clc1nc2ccccn2c1C=Cc1ccc2ccccc2n1,-6%
15,COc1ccc(-c2cc(Nc3nc(-c4cccc(Cl)c4)nc4ccccc34)ccn2)cc1,-2%
16,COc1ccc(NC(=O)/C=C/c2ccccc2Cl)cc1OCCN1CCC(N2CCCC2)CC1,-1%
17,O=C(Nc1cccc(-c2cccc(-c3nc4ccccc4[nH]3)c2)c1)Nc1ccc(Cl)c(Cl)c1,-3%
18,CCNC(=O)c1ccc(-n2nc(C)cc2-c2ccccc2)cc1,2%
19,CCN(CC)C(=NCCCCCCN=C(NC(N)=NCc1ccc(Cl)cc1)N(CC)CC)NC(N)=NCc1ccc(Cl)cc1,-3%
20,O=C(/C=C/c1ccc(Cl)c(Cl)c1)NCCCCCCN1CCCN(C(=O)Nc2cccc(Cl)c2)CC1,0%

# Tested on: not listed separately
# Test: inhibition of 3D7 malaria parasite growth – strain 3D7 (AID 2306);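 further: 0% = DMSO wells and 100% = chloroquine plus artemisinin control wells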
# Settings: P. falciparum 3D7 erythrocytic growth, LDH absorbance, 72 h; at 2 µM; active compounds read high
row,Structure (SMILES),growth inhibition
1,Cc1ccc(NC(=O)c2ccc(Cl)c(Cl)c2)cc1-c1ccc(C(=O)Nc2ccncc2)cc1,99% (active)
2,O=C(/C=C/c1ccc(C(F)(F)F)cc1)N1CCC(CCN2CCC(c3c[nH]c4ccccc34)CC2)CC1,100% (active)
3,O=C(/C=C/c1ccc(Cl)c(Cl)c1)NC1CCN(Cc2cccc(O)c2)CC1,94% (active)
4,Cc1cccc2[nH]c(-c3ccc(-c4cccc(NC(=O)Nc5ccsc5)c4)cc3)nc12,101% (active)
5,COc1ccc2nccc([C@@H](O)CN3CCC(NCc4ccc5c(c4)OCCO5)CC3)c2c1,101% (active)
6,CCN(c1ccc(F)cc1)S(=O)(=O)c1cc(Br)cc2c1N(C(=O)C1CC1)CC2,88% (active)
7,Cn1c(=N)n(CC(=O)N2CCc3ccc(Cl)cc3C2Cc2ccc(Cl)c(Cl)c2)c2ccccc21 (stereo not given),102% (active)
8,COc1cc(C(=O)N2CCN(C(C)C)CC2)ccc1CN(C)CCCN1CCN(c2cccc(Cl)c2Cl)CC1,101% (active)
9,O=C(NCCc1ccccc1)N(Cc1ccc(-c2cccc(CN3CCNCC3)c2)cc1)C1CCN(Cc2ccccc2)CC1,90% (active)
10,Cc1cc(N2CCCC2)nc(Nc2ccc(NC(=O)c3ccccc3)cc2)n1,100% (active)
11,O=C(Cc1ccccc1)NC(CCN1CCC(O)(c2cccc(C(F)(F)F)c2)CC1)c1ccc(Cl)c(Cl)c1 (stereo not given),96% (active)
12,Oc1ccc(CN2CC[C@@H](N3CCN(CCc4ccccc4)CC3)[C@H](O)C2)cc1Cl,100% (active)
13,Oc1c(C(Nc2nc3ccccc3s2)c2ccccc2)ccc2cccnc12 (stereo not given),95% (active)
14,CN(C)C(CNC(=O)c1cc(-c2ccncc2)c(-c2ccc(NC(=O)Nc3cccc(Cl)c3)cc2)o1)c1ccccc1 (stereo not given),101% (active)
15,COc1cc(NC(=O)c2sc(-c3ccc(Cl)cc3)cc2NC(=O)c2ccncc2)ccc1OCCN1CCCC1,100% (active)
16,Cc1cc(NN=Cc2ccccc2Cl)c2ccccc2n1,102% (active)
17,Cc1cc(NN=Cc2ccc([N+](=O)[O-])cc2)c2ccc(F)cc2n1,101% (active)
18,COc1ccc(C(=O)N2CCc3cc4nccc(N5CCN6CCC[C@H]6C5)c4cc32)cc1,98% (active)
19,O=C(Nc1cccc(-c2ccc(-c3nc4ccc(F)cc4[nH]3)cc2)c1)Nc1ccc(Cl)c(Cl)c1,100% (active)
20,Cc1ccc(Cn2ncc(NC3CCNCC3)c(Cl)c2=O)cc1NC(=O)Nc1ccc(-c2ccccc2)cc1,99% (active)

row,Structure (SMILES),growth inhibition
1,CCCCNS(=O)(=O)c1ccc(NC(=O)c2cc([N+](=O)[O-])ccc2Cl)cc1,92% (active)
2,CCNc1cc(C)nc(Nc2ccc(NC(=O)C3CCCC3)cc2)n1,99% (active)
3,COc1ccc(-n2nc(C(=O)NCCC3=CCCCC3)c3ccccc3c2=O)cc1,94% (active)
4,O=C(NCC1CCN(Cc2ccsc2)C1)c1cc(-c2cccc(C(F)(F)F)c2)cs1 (stereo not given),98% (active)
5,COc1cc(NC(=O)/C=C/c2cccc3cc[nH]c23)ccc1OCCN(C(C)C)C(C)C,99% (active)
6,C=CCOC(=O)O[C@@H]1[C@@H](OC(=O)OCC=C)[C@@H](OC)O[C@H](COC(c2ccccc2)(c2ccccc2)c2ccccc2)[C@H]1OC(=O)OCC=C,95% (active)
7,O=C(Nc1cccnc1)c1cn(-c2ccccc2)nc1-c1cccs1,99% (active)
8,O=C(CN1CCCC1)Nc1cccc(C(=O)Nc2cccc(C(F)(F)F)c2)c1,95% (active)
9,O=S(=O)(Nc1cccc(CCN2CCC(N3CCCCC3)CC2)c1)c1cccc(C(F)(F)F)c1,101% (active)
10,Cc1cc(Cl)ccc1OC(C)C(=O)N1CCc2ccccc21 (stereo not given),94% (active)
11,COc1cc2nc(N(C)Cc3cccc(I)c3)nc(N)c2cc1OC,101% (active)
12,O=C(Nc1cccc(OC2CCN(Cc3ccsc3)CC2)c1)c1ccc(C(F)(F)F)cc1,98% (active)
13,CC(C)CCN(Cc1cncn1Cc1ccccc1F)C(=O)c1cncc(-c2ccccc2)c1,96% (active)
14,Clc1nc2ccccn2c1C=Cc1ccc2ccccc2n1,86% (active)
15,COc1ccc(-c2cc(Nc3nc(-c4cccc(Cl)c4)nc4ccccc34)ccn2)cc1,100% (active)
16,COc1ccc(NC(=O)/C=C/c2ccccc2Cl)cc1OCCN1CCC(N2CCCC2)CC1,102% (active)
17,O=C(Nc1cccc(-c2cccc(-c3nc4ccccc4[nH]3)c2)c1)Nc1ccc(Cl)c(Cl)c1,101% (active)
18,CCNC(=O)c1ccc(-n2nc(C)cc2-c2ccccc2)cc1,89% (active)
19,CCN(CC)C(=NCCCCCCN=C(NC(N)=NCc1ccc(Cl)cc1)N(CC)CC)NC(N)=NCc1ccc(Cl)cc1,100% (active)
20,O=C(/C=C/c1ccc(Cl)c(Cl)c1)NCCCCCCN1CCCN(C(=O)Nc2cccc(Cl)c2)CC1,94% (active)

# Reference: PubChem BioAssay
